# In the supplement of paper PMC11219838:
# A number with no mark means an inactive call.
# Test system: Caenorhabditis elegans L1 (N2)
# Assay: survival and reproduction score of C. elegans L1 (0: 0-10 living worms, 1: 11-20, 2: 21-50, 3: >50, 4: overgrown) (score 0-4); higher = more worms, less nematicidal, active = 1 or less; extreme values may be limits of the assay
# Conditions: 60 µM; 6 days; temperature: 20 °C
# Outline: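 Worm survival and reproduction were recorded as an ordinal score of living worms per well, read under a dissection microscope. Each 96-well well held about 20 synchronized C. elegans N2 L1s with E. coli HB101 in liquid NGM and compound at 60 µM final (0.6% v/v DMSO), sealed and shaken at 200 rpm, 20 °C, for 6 days. Scores ranged from 0 (0–10 worms) to 4 (overgrown, starved) and were the mean of two biological replicates.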
row,SMILES,survival and reproduction score
1,Cc1cc(OCc2nc(-c3ccccc3)no2)ccc1Cl,4
2,Cc1ccc(OC(C)c2nc(-c3cccnc3)no2)cc1 (stereo not drawn),4
3,FC(F)(F)c1cccc(-c2noc(-c3cccs3)n2)c1,0 (active)
4,COc1cccc(-c2nnc(SCc3ccccc3C)o2)c1,4
5,Brc1ccc(-c2noc(-c3ccc(Br)o3)n2)o1,0.5 (active)
6,CCOc1ccccc1-c1nnc(SCC(=O)Nc2nc(C)cs2)o1,4
7,Brc1ccc(-c2nc(-c3ccccc3)no2)cc1,0 (active)
8,Cc1cccc(-c2nc(-c3ccc(Br)cc3)no2)c1,0 (active)
9,Cc1cccc(-c2noc(-c3ccc(Br)cc3)n2)c1,4
10,CCOc1nc(-c2ccc(C)cc2)ccc1-c1noc(-c2cccnc2)n1,4
11,O=C(CSc1nnc(-c2ccc(Cl)cc2Cl)o1)N1CCCCC1,4
12,COc1cccc(-c2noc(COc3ccc(Cl)cc3)n2)c1,4
13,Brc1cccc(-c2noc(-c3ccc4c(c3)OCO4)n2)c1,4
14,Brc1ccc(-c2nnc(-c3cccs3)o2)o1,0 (active)
15,CCc1cccc(C)c1NC(=O)CSc1nnc(-c2ccccc2)o1,4
16,CC(C)(C)c1ccc(OCc2nc(-c3ccccc3)no2)cc1,4
17,Clc1cc(Br)ccc1OCc1nc(-c2cccnc2)no1,4
18,Cc1ccc(SCc2nc(-c3ccc(C)cc3)no2)cc1,4
19,CC(C)c1ccc(OCc2nc(-c3ccncc3)no2)c(Br)c1,4

row,SMILES,survival and reproduction score
1,Cc1ccc(OCc2nc(-c3ccc(Cl)cc3)no2)c(C)c1,4
2,CCOC(=O)c1ccc(NC(=O)c2ccccc2-c2nc(-c3cccc(C)c3)no2)cc1,4
3,COc1ccccc1-c1nnc(SCC(=O)Nc2ccc(C)cc2)o1,4
4,O=C(Nc1cccc(-c2noc(-c3cccnc3)n2)c1)c1cccs1,4
5,CCN(Cc1ccccc1)C(=O)c1ccccc1-c1nc(-c2cccc(C)c2)no1,4
6,Cc1cc(OCc2nc(-c3cccnc3)no2)c(C)cc1Br,4
7,COc1nc(-c2ccc(C)cc2)ccc1-c1noc(-c2ccc(F)cc2)n1,4
8,COc1cccc(NC(=O)c2ccccc2-c2nc(-c3ccccc3Cl)no2)c1,4
9,c1ccc(COc2cccc(-c3nc(-c4ccccn4)no3)c2)cc1,4
10,CN(C(=O)CSc1nnc(-c2ccccc2)o1)c1ccccc1,4
11,Cc1cccc(-c2nnc(SCC(=O)NC(C)c3ccccc3)o2)c1 (stereo not drawn),4
12,Cn1cc(C(=O)CSc2nnc(-c3cccc(Cl)c3)o2)c2ccccc21,4
13,COc1cccc(-c2noc(CSc3ccc(Cl)cc3)n2)c1,4
14,CCOc1nc(-c2ccc(C)cc2)ccc1-c1noc(-c2ccncc2)n1,4
15,COc1ccc(Cl)cc1-c1noc(-c2ccccc2)n1,1 (active)
16,O=C(CSc1nnc(-c2ccc(Br)cc2)o1)OCc1ccccc1,4
17,c1ccc(COc2cccc(-c3nc(-c4cccnc4)no3)c2)cc1,2.5
18,Clc1ccc(-c2noc(-c3ccc4c(c3)OCCO4)n2)cc1,4
19,COc1ccc(CCC(=O)Nc2ccc(-c3noc(-c4ccc(F)cc4)n3)cc2)cc1,4
